# From PubChem BioAssay AID652010 (The Scripps Research Institute Molecular Screening Center, 2013)
# Screen size: about 370,000 compounds; about 4,100 (1.1%) were called active. This is one part of a sample in which actives are shown more often than they occur.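 How the source made its calls: active means inhibition above the mean over all tested compounds plus 3 SD (cut at about 3.6% in these data); inactive means the rest.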
# Assay: DAX1 (NR0B1) inhibitors on StAR promoter, primary screen, cell-based, luminescence, SF-1 (NR5A1), full-length DAX-1 (AID 652010);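 further: 0% = DAX-1 cells with DMSO and 100% = cells lacking DAX-1 with DMSO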
# Conditions: HEK293T StAR-luciferase reporter, SF-1/DAX-1 repression relief; at 6.8 µM; active compounds read high
row,Compound,inhibition
1,CCN(C(=O)CSc1cccc[n+]1[O-])c1ccccc1,-1.71% (inactive)
2,O=C(Nc1ccc(N2CCN(C(=O)c3ccccc3)CC2)c(Cl)c1)c1cccnc1,-1.45% (inactive)
3,CCOC(=O)C1CCCN(C(=O)c2cc(-c3cccs3)oc2C)CC1 (centres undefined),-0.69% (inactive)
4,COc1ccc(C2=Nc3cc(C)ccc3OC2)cc1,4.81% (active)
5,C[C@H](C(=O)N(C)c1ccccc1)[C@@H](O)c1ccc(Cl)cc1,-0.7% (inactive)
6,CC(=O)Nc1cccc(C(=O)OCC(=O)c2ccc3c(c2)OCO3)c1,13.7% (active)
7,COc1ccccc1C(=O)NCCC(=O)NCC(c1ccco1)N1CCCCC1 (centres undefined),0.45% (inactive)
8,Cc1cc(-c2ccccc2)n2nc(C)c(-c3ccccc3)c2n1,0.27% (inactive)
9,COc1ccc(CNC(=O)c2ccc3oc(C(C)C)nc3c2)cc1,3.41% (inactive)
10,Cc1cccc(/C(N)=N/OC(=O)c2ccccc2Cl)c1,4.38% (active)
11,Nc1[nH]c(/C=C2/CCCCC2n2[nH]c(=O)n(-c3ccccc3)c2=O)c(Cc2ccccc2)[n+]1Cc1ccccc1 (centres undefined),-0.55% (inactive)
12,COC(=O)c1ccc(NC(=S)NN2CCOCC2)cc1,1.02% (inactive)
13,CNCC(O)c1ccc(O)c(O)c1 (centres undefined),5.84% (active)
14,COc1cccc(NC(=O)COc2cccnc2[N+](=O)[O-])c1,1.83% (inactive)
15,O=C(Nc1ccccc1)N1CCN(Cc2nc3ccccc3c(=O)[nH]2)CC1,-0.16% (inactive)
16,COc1ccc(CNS(=O)(=O)c2cc(Br)ccc2Br)cc1,-0.4% (inactive)
17,Cc1cnc(C(=O)OCC(=O)NCCCc2ccccc2)cn1,1.25% (inactive)
18,CC(C)CNc1cccc2c1S(=O)(=O)N(Cc1cn(Cc3ccccc3C(F)(F)F)nn1)Cc1ccccc1O2,0.13% (inactive)
19,C=CCOC/C=C/C#CCN(CC=C)Cc1ccc(OC)cc1OC,-0.5% (inactive)
20,COc1ccc2c(c1)CN1CN(CCc3ccccc3)S(=O)(=O)CC21 (centres undefined),-0.75% (inactive)
21,O=C(Nc1cccc(Cl)c1)OC1CC2CC1[C@H]1CCCCN1[C@H]2Cc1ccccc1 (some centres undefined),-0.06% (inactive)
22,COC(=O)[C@]12C[C@H](CC(=O)N3CCN(C(=O)C4CC4)CC3)C(=O)N(CCC3=CCCCC3)C1=C[C@H](C(C)C)O[C@@H]2C1CC1,-0.81% (inactive)
23,O=S1(=O)c2ccc(Br)cc2OC[C@H](Cc2ccccc2)N1Cc1cn(Cc2ccccc2)nn1,0.43% (inactive)

row,Compound,inhibition
1,COc1ccc(-c2c(NC(=O)c3ccco3)oc3ccc(Cl)cc3c2=O)cc1,-0.46% (inactive)
2,Brc1ccc(C2CC(c3ccccc3)=Nc3ccccc3N2)cc1 (centres undefined),3.86% (active)
3,CC(C)=CCc1c(O)c(CC=C(C)C)c2occ(-c3ccc(O)cc3)c(=O)c2c1O,0.21% (inactive)
4,C=C(C)C1CC23C(=O)C4(C(=O)c5ccccc5)C[C@@]5(C)CCC(CC2C1(C)C)(C4=O)C35OC (some centres undefined),-0.55% (inactive)
5,Cc1cccc(NC(=S)N2CCC(C(=O)c3ccc(F)cc3)CC2)c1,0.4% (inactive)
6,COc1ccc(-c2cc(-c3nnc(SCC(=O)Nc4cccc5ccccc45)n3N)[nH]n2)cc1,-0.22% (inactive)
7,CCOc1cccc(/C=C/c2ccc3ccccc3n2)c1OC(C)=O,5.71% (active)
8,Cc1ccccc1OCC(=O)Nc1ccc2c(c1)ncn2C,4.8% (active)
9,Cc1ccc(CSc2nnc(SCC(=O)NN=Cc3cc(Br)ccc3F)s2)cc1,-0.52% (inactive)
10,CCCOc1ccc(-c2c(C(=O)N/N=C/c3ccco3)nnn2-c2nonc2N)cc1,-0.59% (inactive)
11,COc1ccc2cc(C(=O)C3CCCN(C(=O)c4sc(C)nc4C)C3)ccc2c1 (centres undefined),0.57% (inactive)
12,CNC(=O)c1[nH]cnc1C(=O)N[C@@H](CC(C)C)C(=O)OC(C)(C)C,-0.49% (inactive)
13,Cn1c(SCC(=O)Nc2cccc(NC(=O)c3cccs3)c2)nnc1-c1ccncc1,-0.42% (inactive)
14,CN1CCN(c2ccc(NC(=O)c3ccc4c(c3)OCCO4)cc2Cl)CC1,4.89% (active)
15,CCCCCCNC(=O)O[C@]12C[C@@H](C(=O)OC)[C@@H](C(=O)OC)C[C@@]1(O)CN(S(=O)(=O)c1ccc(C)cc1)C2,-0.86% (inactive)
16,Cc1ccc(C(=O)Nc2ccn(C)n2)cc1,4.06% (active)
17,OC(c1ccccc1)c1nc(-c2cnc3ccccc3c2)cs1 (centres undefined),9.07% (active)
18,COc1ccc(/C=C/c2c(-c3cccc(C)c3)oc3ccc(-c4ccc5c(c4)OCO5)cc23)cc1,-0.02% (inactive)
19,C#CCN([C@H](C(=O)OC)C(C)CC)S(=O)(=O)c1ccccc1Br (some centres undefined),-0.34% (inactive)
20,O=C(NCCc1c[nH]c2ccccc12)OCc1cn(-c2c(F)cccc2F)nn1,-0.6% (inactive)
21,CCOC(=O)N1CCN(C(=O)c2ccc3nc4cc(Cl)ccc4c(=O)n3c2)CC1,-1.01% (inactive)
22,COc1ccc(CN(CCN2CCOCC2)C(=O)c2ccc(C)cc2)cc1OC,1.29% (inactive)
23,CSc1ccccc1NC(=O)c1cc(Cl)sc1Cl,-0.22% (inactive)

row,Compound,inhibition
1,COc1cccc(/C=C/C(=O)Nc2ccc3c(c2)OCCO3)c1,5.36% (active)
2,CCCOc1ccc(C(=O)NCCc2ccccc2)cc1,5.47% (active)
3,COc1ccnc(NC(=S)N2CCN(c3ncc(C(F)(F)F)cc3Cl)CC2)c1,-0.4% (inactive)
4,CCN(CC(=O)Nc1ccc(C)c(S(=O)(=O)N(C)C)c1)Cc1ccccc1,0.23% (inactive)
5,Cc1ccc2c(c1)C1CN(C)CCC1N2S(=O)(=O)c1ccc(Oc2ccc([N+](=O)[O-])cc2)cc1 (centres undefined),-0.52% (inactive)
6,O=C(CN1C(=O)c2ccccc2S1(=O)=O)N1CCc2ccccc21,-2.91% (inactive)
7,CN(C(=O)c1cc2c(=O)n3ccccc3nc2s1)C1CCCCC1,8.94% (active)
8,O=C(Nc1ccccc1)c1ccccc1Br,4.1% (active)
9,CCOC(=O)[C@]12CCCCC/C=C\1N(Cc1ccc(OC)cc1)C(=O)[C@H]2CC(=O)NCc1ccc(C)o1,0.47% (inactive)
10,COc1ccc([N+](=O)[O-])cc1C1NN=C(c2cccc3ccccc23)S1 (centres undefined),0.7% (inactive)
11,COC(=O)c1c(C(=O)OC)c2n(c1C)CCS2,0.03% (inactive)
12,COc1ccc(-n2c(SCC(=O)Nc3ccc4c(c3)OCCO4)nnc2-c2ccc(Cl)cc2)cc1,0.07% (inactive)
13,Cc1ccc(OCCC(=O)Nc2ccc(S(=O)(=O)Nc3nccs3)cc2)cc1,-0.38% (inactive)
14,COC(=O)c1ccc(CN2C(=O)NC(c3ccccc3)(c3ccccc3)C2=O)o1,0.15% (inactive)
15,O=C(NC(=S)Nc1ccc(Br)cc1F)C1CCCCC1,3.34% (inactive)
16,Cc1nc(N2CCCCC2)sc1C=O,0.27% (inactive)
17,CC(C)c1ccc(Nc2nnc(SCC(=O)c3nnc(-c4ccccc4)o3)s2)cc1,5.21% (active)
18,O=[N+]([O-])c1ccc(N/N=C2/CCCCC2c2ccccn2)c([N+](=O)[O-])c1 (centres undefined),-0.26% (inactive)
19,O=C(Nc1ccc2c(c1)OCCO2)C(C1CC1)N1CCC(Cc2ccccc2)CC1 (centres undefined),-0.46% (inactive)
20,COc1cc(OC)c(C(=O)NNC(=O)c2ccccc2-n2cccc2)cc1OC,0.07% (inactive)
21,CN(C)c1ccc(NC(=O)c2ccncc2)c2ccccc12,-0.26% (inactive)
22,Cc1ccccc1NC(=O)COC(=O)c1ccc(Sc2ncn[nH]2)c([N+](=O)[O-])c1,2.48% (inactive)
23,CCOC(=O)N1CCN(C(=O)C[C@@H]2C(=O)N(CCc3ccc(Cl)cc3)C3=CCCC[C@]32C(=O)OCC)CC1,-2.96% (inactive)

row,Compound,inhibition
1,COc1ccc(C(CNC(=O)c2cc(S(=O)(=O)Nc3cccc(C)c3)ccc2C)N2CCCC2)cc1 (centres undefined),4.48% (active)
2,C=CCN=C1NC(c2cccc(C(F)(F)F)c2)C(C(=O)OC)=C(C)N1C (centres undefined),-0.18% (inactive)
3,C/C(=N\Nc1nc2ccccc2[nH]1)c1cccs1,3.55% (inactive)
4,CCCNC(=O)Nc1ccc2c(c1)C(=O)N(C)[C@H]1CC[C@H](CC(=O)NCC3CCCCC3)O[C@@H]1CO2,-0.63% (inactive)
5,COCCCNC(=O)CN1C(=O)CSc2ccc(S(=O)(=O)N3CCOCC3)cc21,0.4% (inactive)
6,CN1C(=O)c2cc(NS(C)(=O)=O)ccc2OC[C@@H]2O[C@@H](CC(=O)NCc3ccc(-c4ccccc4)cc3)CC[C@H]21,-0.35% (inactive)
7,CN(CCO)c1cccc2c1S(=O)(=O)N(Cc1cn(Cc3ccc(C(F)(F)F)cc3)nn1)Cc1ccccc1O2,-1.1% (inactive)
8,Cn1c(=O)c([N+](=O)[O-])c(Oc2ccccc2)c2ccccc21,-1.48% (inactive)
9,CC(C)(C)NS(=O)(=O)NC(=O)C1=C(N2CCCC2)COC1=O,0.57% (inactive)
10,CCOC(=O)N1CCN(C(=O)C[C@H]2C[C@@]3(C(=O)OC)C(=C[C@H](C(C)(C)C)O[C@@H]3C)N(Cc3ccc(Cl)cc3Cl)C2=O)CC1,-1.88% (inactive)
11,CN(C)S(=O)(=O)c1cc(C(=O)Nc2ccn(C)n2)c(Cl)cc1Cl,-0.84% (inactive)
12,O=C(N/N=C/c1sc(N2CCCCC2)nc1-c1cccs1)c1cccnc1,-1.84% (inactive)
13,CC(=O)Nc1ccc(OC[C@@H](O)CN2CCC(C(O)(c3ccccc3)c3ccccc3)CC2)cc1,0.02% (inactive)
14,COC(=O)c1cccc(Cn2ccc3ccc(-c4ccc5ccn(C(=O)c6ccccc6C)c5c4)cc32)c1,-1.7% (inactive)
15,O=S1(=O)c2ccc(Br)cc2-n2nncc2CN1Cc1cccc(Cl)c1,-0.73% (inactive)
16,O=C(Nc1ccc(NC(=O)c2cccs2)cn1)c1ccco1,5.96% (active)
17,COc1cc(NC(=O)C2CCCN(S(=O)(=O)c3ccc(C(C)(C)C)cc3)C2)cc(OC)c1 (centres undefined),0.97% (inactive)
18,Cc1cc(NC(=O)COc2ccccc2C#N)no1,4.34% (active)
19,CCOC(=O)N1CCN(C(=O)C2CCN(S(C)(=O)=O)CC2)CC1,0.3% (inactive)
20,CC(=O)Nc1ccc(S(=O)(=O)Oc2ccc(Br)cc2C(=S)N2CCOCC2)cc1,-1.94% (inactive)
